High-throughput results as filed in PubChem.
Sampled rows, rich in hits. Any-hit rate of the full collection: about 2.2%.
aSyn UTR inh – 5' untranslated region of α-synuclein, MLPCN primary screen; actives 0.82% (n = 300,000); inhibition, % (tested at 7.5 µM); AID 1813; alpha-synuclein 5'UTR reporter, inhibitor activity; in the data active = inhibition above about 60%;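 note: H4 neuroglioblastoma cells stably carrying SNCA 5'UTR luciferase fusion; 0% = DMSO wells and 100% = positive control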
KLF5 inhibitor – inhibitors of KLF5 expression; DLD-1 KLF5 promoter-luciferase reporter, luminescence; inhibition, % at 5 µM; actives 0.23% (n = 290,000);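 active = inhibition above a per-plate limit of that plate's mean compound inhibition plus 3 SD, cut at about 60% in these data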;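 note: 0% = DMSO wells and 100% = LY294002 at 200 µM; higher means less KLF5 promoter-driven luciferase light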
Ba/F3 V617F tox – reduce viability of Ba/F3 cells dependent on JAK2V617F | Ba/F3 EpoR-JAK2V617F viability, ATP luminescence | inhibition, % at 5.6 µM | actives 1.1% (n = 220,000);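 active = inhibition above the campaign mean plus 3 SD over all tested compounds, cut at about 24% in these data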;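 note: cytokine-independent growth of Ba/F3 cells driven by EpoR plus mutant JAK2; 0% = DMSO-treated cells and 100% = JAK inhibitor I control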
BaF3 tox – reduces parental Ba/F3 cell viability, JAK2V617F counter-screen; CellTiter-Glo ATP luminescence; inhibition, % at 5.6 µM; actives 1.1% (n = 220,000); AID 1486;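 active = inhibition above a per-campaign cutoff, the mean inhibition of all tested compounds plus 3 SD, cut at about 27% in these data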;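 note: 0% = DMSO wells and 100% = JAK Inhibitor I control wells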
IEC-6 tox-1 – kills IEC-6 intestinal cells in KLF5 counter-screen. inhibition, % at 5 µM. IEC-6 cytotoxicity, luminescence viability. actives 0.78% (n = 290,000);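 note: 0% = plate median of test compound wells and 100% = cytotoxic reference compound wells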
APP transl inh – APP translation inhibition; actives 0.82% (n = 190,000); inhibition, % at 2 µM; SH-SY5Y APP 5'UTR-luciferase reporter, luminescence;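 active = inhibition above a set limit, derived from the sample mean plus 3 SD, cut at about 45% in these data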
KLF5 inh confirm – confirmation of KLF5 inhibitors | shares compounds with KLF5 inhibitor | DLD-1 KLF5 promoter firefly luciferase reporter, luminescence | inhibition, % at 4 µM | actives 79% (n = 610);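 active = inhibition above a set limit taken from the earlier primary screen, cut at about 63% in these data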;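 note: 0% = DMSO wells and 100% = LY294002 at 200 µM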
IEC-6 tox-2 – counter-screen for KLF5 inhibitors: cytotoxicity in rat IEC-6 cells. shares compounds with KLF5 inhibitor. actives 56% (n = 610). inhibition, % at 4 µM. IEC-6 rat intestinal cells, viability luminescence; in the data active = inhibition above about 23%;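 note: cells exposed to compounds for 48 hours before viability read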
IEC-6 cytotox cf – confirmation of cytotoxic compounds in rat IEC-6 intestinal epithelial cells. shares compounds with IEC-6 tox-1. inhibition, % at 5 µM. actives 63% (n = 1,900). IEC-6 rat intestinal epithelial viability, luminescence;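 note: 0% = vehicle and 100% = reference cytotoxic drug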
* = called active by the depositor. Cut-off read from the data, not from the text of the source, unless noted: active = inhibition above about 22%; inactive = the rest.

How did COc1cccc(N2CCN(C(=O)c3ccc(CS(=O)c4ccccc4C)o3)CC2)c1 (centres undefined) do in these assays?
aSyn UTR inh: 108*; KLF5 inhibitor: 68*; IEC-6 tox-1: 78*; KLF5 inh confirm: 75*; IEC-6 tox-2: 64*; IEC-6 cytotox cf: 58*

What do the screens show for `Cc1ccc(S(=O)(=O)Oc2ccccc2/C=N/NC(N)=S)cc1`?
aSyn UTR inh: 59; KLF5 inhibitor: 65*; Ba/F3 V617F tox: 82*; BaF3 tox: 71*; IEC-6 tox-1: 58*; APP transl inh: 91*; KLF5 inh confirm: 73*; IEC-6 tox-2: 57*; IEC-6 cytotox cf: -1

Results for Cc1ccc(C(=O)N/N=C/c2cc(Br)ccc2O)cn1 ?
aSyn UTR inh: 3; KLF5 inhibitor: 83*; IEC-6 tox-1: 84*; KLF5 inh confirm: 87*; IEC-6 tox-2: 9; IEC-6 cytotox cf: 13

How did COc1ccc(-c2c[n+](CC(=O)N3c4ccccc4Sc4ccccc43)c3n2CCC3)cc1 do in these assays?
aSyn UTR inh: -10; KLF5 inhibitor: -41; Ba/F3 V617F tox: -1; BaF3 tox: 0; IEC-6 tox-1: -1

What do the screens show for `Oc1c(Br)cc(Br)cc1/C=N/Nc1ccc(Cl)nn1`?
aSyn UTR inh: 97*; KLF5 inhibitor: 102*; IEC-6 tox-1: -4; KLF5 inh confirm: 36; IEC-6 tox-2: -4

How did COc1cccc(CNC(=O)C2CCN(S(=O)(=O)c3cccc4nonc34)CC2)c1 do in these assays?
aSyn UTR inh: 1; KLF5 inhibitor: 8; IEC-6 tox-1: 6

How did O=C(CSc1n[nH]c(-c2ccccn2)n1)Nc1ccc(Cl)cc1 do in these assays?
aSyn UTR inh: 74*; KLF5 inhibitor: 73*; IEC-6 tox-1: 44*; KLF5 inh confirm: 63*; IEC-6 tox-2: 18; IEC-6 cytotox cf: 29*

What do the screens show for `Cc1ccc(-c2cc(C(=O)Nc3cc(C)on3)c3ccccc3n2)cc1`?
aSyn UTR inh: 13; KLF5 inhibitor: -21; Ba/F3 V617F tox: -1; BaF3 tox: 0; IEC-6 tox-1: 8; APP transl inh: 2

Results for COc1cc(-c2noc(C)c2C#Cc2ccccn2)cc(OC)c1OC ?
aSyn UTR inh: 86*; KLF5 inhibitor: 62*; IEC-6 tox-1: 82*; KLF5 inh confirm: 71*; IEC-6 tox-2: 61*; IEC-6 cytotox cf: 62*

What do the screens show for `COc1ccc(C(NC(=O)C(C)C)c2ccc3cccnc3c2O)cc1` (centres undefined)?
aSyn UTR inh: 79*; KLF5 inhibitor: 85*; Ba/F3 V617F tox: 74*; BaF3 tox: 54*; IEC-6 tox-1: 22*; KLF5 inh confirm: 87*; IEC-6 tox-2: 52*; IEC-6 cytotox cf: 66*

Results for Cc1c(C(=O)OCCOC(C)C)[nH]c2c1C(=O)CC(c1ccco1)C2 (centres undefined) ?
aSyn UTR inh: 36; KLF5 inhibitor: 77*; Ba/F3 V617F tox: 81*; BaF3 tox: 86*; IEC-6 tox-1: 89*; APP transl inh: 96*; KLF5 inh confirm: 85*; IEC-6 tox-2: 67*; IEC-6 cytotox cf: 60*

What do the screens show for `NS(=O)(=O)c1ccc(CCNC(=O)c2cnccn2)cc1`?
aSyn UTR inh: 2; KLF5 inhibitor: -21; IEC-6 tox-1: 2

What do the screens show for `CCOC(=O)N1CCC(NC(=O)CCC(=O)N2CCOc3ccc(Cl)cc32)CC1`?
aSyn UTR inh: 23; KLF5 inhibitor: -13; Ba/F3 V617F tox: 1; BaF3 tox: 3; IEC-6 tox-1: -10; APP transl inh: -24

Results for COc1ccc(C(=O)c2cc([N+](=O)[O-])ccc2N2CCOCC2)cc1 ?
aSyn UTR inh: inconclusive; KLF5 inhibitor: 77*; Ba/F3 V617F tox: 92*; BaF3 tox: 94*; IEC-6 tox-1: 85*; APP transl inh: 93*; KLF5 inh confirm: 83*; IEC-6 tox-2: 66*; IEC-6 cytotox cf: 64*

What do the screens show for `COc1ccc(-c2nn(-c3ccccc3)cc2/C=C/C(=O)N2CCOCC2)cc1OC`?
aSyn UTR inh: 20; KLF5 inhibitor: 19; Ba/F3 V617F tox: 3; BaF3 tox: 3; IEC-6 tox-1: 0; APP transl inh: -8

How did CC1=Nc2cc(C(=O)NCCCOC(C)C)ccc2Sc2ccc(C)cc21 do in these assays?
aSyn UTR inh: 77*; KLF5 inhibitor: 74*; Ba/F3 V617F tox: 74*; BaF3 tox: 71*; IEC-6 tox-1: 84*; APP transl inh: 95*; KLF5 inh confirm: 85*; IEC-6 tox-2: 59*

Results for COc1cccc(/C=N/NC(=O)c2c(C)nc3ccc(Cl)cn23)c1O ?
aSyn UTR inh: 35; KLF5 inhibitor: 93*; IEC-6 tox-1: 83*; KLF5 inh confirm: 88*; IEC-6 tox-2: 63*; IEC-6 cytotox cf: 47*

How did CCCCCCCCC[n+]1cccc2c3ccccc3ccc21 do in these assays?
aSyn UTR inh: 69*; KLF5 inhibitor: 75*; Ba/F3 V617F tox: 101*; BaF3 tox: 92*; IEC-6 tox-1: 60*; APP transl inh: 29; KLF5 inh confirm: 71*; IEC-6 tox-2: 39*; IEC-6 cytotox cf: 72*

How did CCc1ccc(S(=O)(=O)/N=C2\C=C(Nc3ccc(O)cc3)C(=O)c3ccccc32)cc1 do in these assays?
aSyn UTR inh: 101*; KLF5 inhibitor: 96*; IEC-6 tox-1: 102*; KLF5 inh confirm: 69*; IEC-6 tox-2: 60*; IEC-6 cytotox cf: 67*

Results for COc1ccc2[nH]c(C(=O)N/N=C/c3ccc(OC)c(O)c3)cc2c1 ?
aSyn UTR inh: -31; KLF5 inhibitor: 65*; IEC-6 tox-1: 30*; KLF5 inh confirm: 69*; IEC-6 tox-2: 2; IEC-6 cytotox cf: 10

Results for CCOC(=O)C1(CCc2ccccc2)CCN(C(=O)c2ccoc2)CC1 ?
aSyn UTR inh: -25; KLF5 inhibitor: -12; Ba/F3 V617F tox: 6; BaF3 tox: 3; IEC-6 tox-1: -2; APP transl inh: -1

Results for CCc1nnc(NC(=O)CSCc2cc(=O)n3ccsc3n2)s1 ?
aSyn UTR inh: 12; KLF5 inhibitor: -16; IEC-6 tox-1: 1

Results for Cc1ccc(C(=O)C2=C(O)C(=O)N(CC3CCCO3)C2c2ccccc2F)o1 (centres undefined) ?
aSyn UTR inh: 13; KLF5 inhibitor: -20; IEC-6 tox-1: -3

Results for COc1ccccc1CNS(=O)(=O)c1cc2c3c(c1)CCN3C(=O)CC2 ?
aSyn UTR inh: 12
